Measured values reported in PMC5795388.

How the values were obtained:
Experiment in all cases: cross-link between two proteins; cross-linking mass spectrometry
[1] = biological target: 2-oxoglutarate dehydrogenase complex component E1 (UniProt Q60597)
[2] = biological target: ADP/ATP translocase 1 (UniProt P48962)
[3] = biological target: Cytochrome b-c1 complex subunit 6, mitochondrial (UniProt P99028)
[4] = biological target: Cytochrome c oxidase subunit 7B, mitochondrial (UniProt P56393)
[5] = biological target: Cytochrome c oxidase subunit FA4 (UniProt Q62425)
Sequence of Cytochrome c oxidase subunit FA4 (Q62425 whole entry, the tested form may be a part): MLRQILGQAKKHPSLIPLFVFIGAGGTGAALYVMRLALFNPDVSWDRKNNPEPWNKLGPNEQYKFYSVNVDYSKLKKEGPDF

[6] = biological target: FAST kinase domain-containing protein 2, mitochondrial (UniProt Q922E6)
[7] = biological target: Methylglutaconyl-CoA hydratase, mitochondrial (UniProt Q9JLZ3)
[8] = biological target: NADH dehydrogenase [ubiquinone] flavoprotein 1, mitochondrial (UniProt Q91YT0)
[9] = biological target: ATP synthase F(0) complex subunit g, mitochondrial (UniProt Q9CPQ8)
[10] = biological target: ATP synthase peripheral stalk subunit OSCP, mitochondrial (UniProt Q9DB20)
[11] = biological target: Dynamin-like GTPase OPA1, mitochondrial (UniProt P58281)
[12] = biological target: Protein FAM162A (UniProt Q9D6U8)
Sequence of Protein FAM162A (Q9D6U8 whole entry): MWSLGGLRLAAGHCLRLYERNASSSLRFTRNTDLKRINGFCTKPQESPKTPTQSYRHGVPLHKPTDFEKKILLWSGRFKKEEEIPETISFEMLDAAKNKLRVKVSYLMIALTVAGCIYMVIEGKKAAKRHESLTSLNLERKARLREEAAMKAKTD

[13] = biological target: ATP synthase peripheral stalk subunit F6, mitochondrial (UniProt P97450)
[14] = biological target: Apoptosis-inducing factor 1, mitochondrial (UniProt Q9Z0X1)
[15] = biological target: Cytochrome b-c1 complex subunit 2, mitochondrial (UniProt Q9DB77)
[16] = biological target: Cytochrome b-c1 complex subunit 7 (UniProt Q9D855)
[17] = biological target: Cytochrome b-c1 complex subunit 8 (UniProt Q9CQ69)
[18] = biological target: Cytochrome b-c1 complex subunit 9 (UniProt Q8R1I1)
[19] = biological target: Cytochrome b-c1 complex subunit Rieske, mitochondrial (UniProt Q9CR68)
[20] = biological target: Cytochrome c1, heme protein, mitochondrial (UniProt Q9D0M3)
[21] = biological target: Dihydrolipoyllysine-residue succinyltransferase component of 2-oxoglutarate dehydrogenase complex, mitochondrial (UniProt Q9D2G2)
Sequence of Dihydrolipoyllysine-residue succinyltransferase component of 2-oxoglutarate dehydrogenase complex, mitochondrial (Q9D2G2 whole entry, one chain of several): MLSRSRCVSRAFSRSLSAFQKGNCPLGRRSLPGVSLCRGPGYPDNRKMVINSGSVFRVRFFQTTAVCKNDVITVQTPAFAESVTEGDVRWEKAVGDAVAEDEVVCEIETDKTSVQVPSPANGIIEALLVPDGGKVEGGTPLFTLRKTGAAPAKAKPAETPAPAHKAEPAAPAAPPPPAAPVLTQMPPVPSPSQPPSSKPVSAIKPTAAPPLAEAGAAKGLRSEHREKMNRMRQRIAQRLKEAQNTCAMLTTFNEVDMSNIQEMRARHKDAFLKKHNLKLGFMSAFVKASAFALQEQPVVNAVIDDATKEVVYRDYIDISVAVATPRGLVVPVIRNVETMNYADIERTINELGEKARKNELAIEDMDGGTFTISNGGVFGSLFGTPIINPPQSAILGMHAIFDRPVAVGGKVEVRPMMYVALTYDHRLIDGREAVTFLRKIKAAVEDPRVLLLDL

[22] = biological target: DnaJ homolog subfamily C member 11 (UniProt Q5U458)
[23] = biological target: Double-stranded RNA-binding protein Staufen homolog 1 (UniProt Q9Z108)
Sequence of Double-stranded RNA-binding protein Staufen homolog 1 (Q9Z108 whole entry): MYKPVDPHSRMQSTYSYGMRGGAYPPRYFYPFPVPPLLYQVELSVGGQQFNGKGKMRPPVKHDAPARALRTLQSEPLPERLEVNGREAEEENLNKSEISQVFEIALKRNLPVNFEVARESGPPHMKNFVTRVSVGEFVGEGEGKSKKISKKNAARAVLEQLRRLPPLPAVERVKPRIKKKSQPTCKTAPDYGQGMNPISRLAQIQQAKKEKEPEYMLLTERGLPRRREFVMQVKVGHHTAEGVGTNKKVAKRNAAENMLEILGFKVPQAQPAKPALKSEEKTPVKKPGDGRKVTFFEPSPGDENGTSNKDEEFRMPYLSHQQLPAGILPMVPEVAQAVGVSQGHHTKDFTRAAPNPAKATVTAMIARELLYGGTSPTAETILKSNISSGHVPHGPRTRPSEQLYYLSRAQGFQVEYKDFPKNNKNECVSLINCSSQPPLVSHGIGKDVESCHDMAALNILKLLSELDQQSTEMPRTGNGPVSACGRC

[24] = biological target: Heat shock protein 75 kDa, mitochondrial (UniProt Q9CQN1)
Sequence of Heat shock protein 75 kDa, mitochondrial (Q9CQN1 whole entry): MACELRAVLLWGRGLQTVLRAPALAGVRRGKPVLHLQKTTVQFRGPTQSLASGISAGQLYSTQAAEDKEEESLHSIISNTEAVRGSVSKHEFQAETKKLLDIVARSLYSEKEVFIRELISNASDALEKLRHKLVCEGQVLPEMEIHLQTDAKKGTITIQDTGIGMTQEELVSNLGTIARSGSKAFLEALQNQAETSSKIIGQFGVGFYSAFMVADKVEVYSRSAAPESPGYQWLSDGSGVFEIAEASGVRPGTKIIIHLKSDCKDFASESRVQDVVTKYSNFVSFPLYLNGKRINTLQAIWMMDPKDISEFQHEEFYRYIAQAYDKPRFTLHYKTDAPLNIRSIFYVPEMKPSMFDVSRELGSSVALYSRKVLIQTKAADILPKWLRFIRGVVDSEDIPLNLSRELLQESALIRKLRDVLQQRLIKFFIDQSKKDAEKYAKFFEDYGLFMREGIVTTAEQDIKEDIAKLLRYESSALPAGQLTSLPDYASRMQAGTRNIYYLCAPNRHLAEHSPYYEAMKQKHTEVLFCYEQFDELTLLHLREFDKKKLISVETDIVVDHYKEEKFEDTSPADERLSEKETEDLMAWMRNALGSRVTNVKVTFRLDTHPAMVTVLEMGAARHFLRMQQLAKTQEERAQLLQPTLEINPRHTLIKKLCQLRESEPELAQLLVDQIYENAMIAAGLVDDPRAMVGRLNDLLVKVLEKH

[25] = biological target: Isocitrate dehydrogenase [NAD] subunit alpha, mitochondrial (UniProt Q9D6R2)
[26] = biological target: MICOS complex subunit Mic19 (UniProt Q9CRB9)
[27] = biological target: MICOS complex subunit Mic60 (UniProt Q8CAQ8)
Sequence of MICOS complex subunit Mic60 (Q8CAQ8 whole entry, one chain of several): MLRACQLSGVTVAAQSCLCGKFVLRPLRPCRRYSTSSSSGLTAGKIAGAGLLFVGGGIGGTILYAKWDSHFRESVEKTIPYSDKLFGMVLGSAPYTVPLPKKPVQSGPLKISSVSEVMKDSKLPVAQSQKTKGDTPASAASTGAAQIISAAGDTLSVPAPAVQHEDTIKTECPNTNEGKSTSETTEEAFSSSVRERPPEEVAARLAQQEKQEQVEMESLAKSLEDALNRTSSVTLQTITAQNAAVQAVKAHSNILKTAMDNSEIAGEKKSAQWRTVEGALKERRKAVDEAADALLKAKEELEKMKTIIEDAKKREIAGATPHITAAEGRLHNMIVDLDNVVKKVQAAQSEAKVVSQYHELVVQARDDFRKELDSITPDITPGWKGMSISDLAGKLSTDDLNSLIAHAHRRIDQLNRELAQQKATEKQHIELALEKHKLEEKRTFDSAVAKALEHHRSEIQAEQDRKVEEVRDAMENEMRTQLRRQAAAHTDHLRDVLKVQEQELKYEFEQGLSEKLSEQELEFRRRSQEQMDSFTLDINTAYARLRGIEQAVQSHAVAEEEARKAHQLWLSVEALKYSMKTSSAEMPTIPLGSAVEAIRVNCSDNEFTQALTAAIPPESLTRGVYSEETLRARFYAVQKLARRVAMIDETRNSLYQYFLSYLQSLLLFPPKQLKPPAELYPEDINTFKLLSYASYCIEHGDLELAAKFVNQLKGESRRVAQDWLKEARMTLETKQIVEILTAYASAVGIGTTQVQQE

[28] = biological target: MICOS complex subunit Mic26 (UniProt Q9DCZ4)
[29] = biological target: Methylmalonic aciduria type A homolog, mitochondrial (UniProt Q8C7H1)
[30] = biological target: Mitochondrial fission regulator 1-like (UniProt Q9CWE0)
[31] = biological target: Mitochondrial import inner membrane translocase subunit TIM14 (UniProt Q9CQV7)
[32] = biological target: Mitochondrial import inner membrane translocase subunit Tim9 (UniProt Q9WV98)
[33] = biological target: NADH dehydrogenase [ubiquinone] 1 alpha subcomplex subunit 13 (UniProt Q9ERS2)
Sequence of NADH dehydrogenase [ubiquinone] 1 alpha subcomplex subunit 13 (Q9ERS2 whole entry, one chain of several): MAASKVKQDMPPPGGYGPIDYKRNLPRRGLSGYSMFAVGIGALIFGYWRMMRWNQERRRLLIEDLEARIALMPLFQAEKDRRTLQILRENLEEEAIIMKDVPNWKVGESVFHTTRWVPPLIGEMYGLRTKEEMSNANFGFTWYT

[34] = biological target: NADH dehydrogenase [ubiquinone] 1 alpha subcomplex subunit 9, mitochondrial (UniProt Q9DC69)
[35] = biological target: NADH dehydrogenase [ubiquinone] 1 beta subcomplex subunit 8, mitochondrial (UniProt Q9D6J5)
Sequence of NADH dehydrogenase [ubiquinone] 1 beta subcomplex subunit 8, mitochondrial (Q9D6J5 whole entry, one chain of several): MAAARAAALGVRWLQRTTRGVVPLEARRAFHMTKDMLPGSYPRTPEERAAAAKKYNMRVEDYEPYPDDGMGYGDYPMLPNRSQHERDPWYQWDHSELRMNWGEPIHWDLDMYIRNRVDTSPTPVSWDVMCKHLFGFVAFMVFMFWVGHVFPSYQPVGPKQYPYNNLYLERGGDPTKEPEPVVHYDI

[36] = biological target: NADH-ubiquinone oxidoreductase 75 kDa subunit, mitochondrial (UniProt Q91VD9)
Sequence of NADH-ubiquinone oxidoreductase 75 kDa subunit, mitochondrial (Q91VD9 whole entry): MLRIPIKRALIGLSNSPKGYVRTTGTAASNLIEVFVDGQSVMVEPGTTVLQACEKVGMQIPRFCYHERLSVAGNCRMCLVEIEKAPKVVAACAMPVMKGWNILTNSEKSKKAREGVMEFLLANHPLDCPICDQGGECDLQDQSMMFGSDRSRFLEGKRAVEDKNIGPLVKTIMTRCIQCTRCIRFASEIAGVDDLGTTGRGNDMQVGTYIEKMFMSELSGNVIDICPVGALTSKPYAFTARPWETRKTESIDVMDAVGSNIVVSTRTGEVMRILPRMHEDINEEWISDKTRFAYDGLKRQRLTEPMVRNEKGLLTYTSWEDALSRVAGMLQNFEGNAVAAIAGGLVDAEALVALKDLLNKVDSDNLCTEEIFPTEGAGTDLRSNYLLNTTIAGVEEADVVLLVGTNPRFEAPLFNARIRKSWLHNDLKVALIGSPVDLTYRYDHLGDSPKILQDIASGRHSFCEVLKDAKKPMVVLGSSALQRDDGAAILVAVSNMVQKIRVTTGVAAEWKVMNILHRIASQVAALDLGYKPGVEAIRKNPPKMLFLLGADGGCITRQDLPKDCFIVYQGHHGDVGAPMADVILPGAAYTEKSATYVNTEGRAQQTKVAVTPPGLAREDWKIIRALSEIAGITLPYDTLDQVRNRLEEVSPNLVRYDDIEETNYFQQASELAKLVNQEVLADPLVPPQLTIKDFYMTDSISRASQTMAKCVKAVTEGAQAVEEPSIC

[37] = biological target: Succinate dehydrogenase [ubiquinone] iron-sulfur subunit, mitochondrial (UniProt Q9CQA3)

Sequence of Cytochrome b-c1 complex subunit 6, mitochondrial (P99028 whole entry, one chain of several): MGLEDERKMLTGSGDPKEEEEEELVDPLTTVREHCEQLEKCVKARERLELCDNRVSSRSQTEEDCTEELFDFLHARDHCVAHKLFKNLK
Sequence of Cytochrome c oxidase subunit 7B, mitochondrial (P56393 whole entry): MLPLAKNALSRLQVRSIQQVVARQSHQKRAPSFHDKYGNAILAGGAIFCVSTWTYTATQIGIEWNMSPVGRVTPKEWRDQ
Sequence of 2-oxoglutarate dehydrogenase complex component E1 (Q60597 whole entry, one chain of several): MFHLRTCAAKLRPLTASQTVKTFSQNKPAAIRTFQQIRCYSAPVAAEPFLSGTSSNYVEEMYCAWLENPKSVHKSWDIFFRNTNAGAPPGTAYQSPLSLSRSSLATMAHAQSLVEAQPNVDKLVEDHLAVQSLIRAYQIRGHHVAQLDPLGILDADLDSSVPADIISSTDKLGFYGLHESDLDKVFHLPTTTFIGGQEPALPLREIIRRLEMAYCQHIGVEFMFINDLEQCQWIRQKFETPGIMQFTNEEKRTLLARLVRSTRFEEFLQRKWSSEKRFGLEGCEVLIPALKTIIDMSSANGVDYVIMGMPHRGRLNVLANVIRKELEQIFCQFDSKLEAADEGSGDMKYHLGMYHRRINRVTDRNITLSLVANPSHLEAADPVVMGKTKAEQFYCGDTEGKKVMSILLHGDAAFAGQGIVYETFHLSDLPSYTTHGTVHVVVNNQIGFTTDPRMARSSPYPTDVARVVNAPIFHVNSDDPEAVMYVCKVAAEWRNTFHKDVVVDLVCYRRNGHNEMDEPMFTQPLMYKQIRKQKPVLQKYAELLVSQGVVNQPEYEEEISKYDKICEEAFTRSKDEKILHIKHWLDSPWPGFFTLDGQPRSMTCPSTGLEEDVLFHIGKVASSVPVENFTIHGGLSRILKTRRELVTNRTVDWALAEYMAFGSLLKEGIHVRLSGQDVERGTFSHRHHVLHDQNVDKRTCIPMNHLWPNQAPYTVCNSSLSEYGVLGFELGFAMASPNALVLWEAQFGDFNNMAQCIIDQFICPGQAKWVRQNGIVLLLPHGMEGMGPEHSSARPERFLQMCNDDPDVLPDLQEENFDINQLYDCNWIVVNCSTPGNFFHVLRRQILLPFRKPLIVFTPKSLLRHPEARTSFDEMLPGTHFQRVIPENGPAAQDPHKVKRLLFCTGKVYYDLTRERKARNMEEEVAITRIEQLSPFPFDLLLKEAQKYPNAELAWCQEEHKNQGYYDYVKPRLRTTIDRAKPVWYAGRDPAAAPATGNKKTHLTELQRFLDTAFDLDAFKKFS

Q: How did the “listed as a hit” value [1] turn out when “Dihydrolipoyl dehydrogenase, mitochondrial, O08749” was run?
A: The value was “yes”.

Q: With “Cytochrome c oxidase subunit 4 isoform 1, mitochondrial, P19783” as the substance, how does the “listed as a hit” value [2] read?
A: The value was “yes”.

Q: And the “listed as a hit” value [3]?
A: Its value is “yes”.

Q: What about the “listed as a hit” value [4] of the same substance?
A: Its value is “yes”.

Q: And the “listed as a hit” value [5]?
A: Its value is “yes”.

Q: What about the “listed as a hit” value [6] of the same substance?
A: The value was “yes”.

Q: What about the “listed as a hit” value [7] of the same substance?
A: The value was “yes”.

Q: And the “listed as a hit” value [8]?
A: Its value is “yes”.

Q: For ADP/ATP translocase 1, P48962, which “listed as a hit” value [9] is on record?
A: Its value is “yes”.

Q: What about the “listed as a hit” value [10] of the same substance?
A: The value was “yes”.

Q: And the “listed as a hit” value [3]?
A: The value was “yes”.

Q: And the “listed as a hit” value [4]?
A: Its value is “yes”.

Q: What about the “listed as a hit” value [11] of the same substance?
A: The value was “yes”.

Q: And the “listed as a hit” value [12]?
A: The value was “yes”.

Q: With “Malate dehydrogenase, mitochondrial, P08249” as the substance, how does the “listed as a hit” value [13] read?
A: The value was “yes”.

Q: For “Cytochrome c oxidase subunit FA4, Q62425”, which “listed as a hit” value [14] is on record?
A: Its value is “yes”.

Q: For “Cytochrome c1, heme protein, mitochondrial, Q9D0M3”, which “listed as a hit” value [15] is on record?
A: The value was “yes”.

Q: Cytochrome b, P00158 was tested. Which “listed as a hit” value [16] did it give?
A: Its value is “yes”.

Q: “Cytochrome b-c1 complex subunit 6, mitochondrial, P99028” was tested. Which “listed as a hit” value [17] did it give?
A: The value was “yes”.

Q: Which results are given for “Cytochrome c oxidase subunit 7B, mitochondrial, P56393”?
A: listed as a hit [18]: yes; listed as a hit [5]: yes

Q: “Cytochrome b-c1 complex subunit 8, Q9CQ69” was tested. Which “listed as a hit” value [19] did it give?
A: Its value is “yes”.

Q: And the “listed as a hit” value [20]?
A: The value was “yes”.

Q: How did the “listed as a hit” value [21] turn out when “2-oxoglutarate dehydrogenase complex component E1, Q60597” was run?
A: Its value is “yes”.

Q: For “Alpha-ketoglutarate dehydrogenase component 4, Q9CQX8”, which “listed as a hit” value [21] is on record?
A: The value was “yes”.

Q: With Metaxin-2, O88441 as the substance, how does the “listed as a hit” value [22] read?
A: Its value is “yes”.

Q: Which “listed as a hit” value [23] does the source give for “Acetyl-CoA acetyltransferase, mitochondrial, Q8QZT1” here?
A: The value was “yes”.

Q: For “Stress-70 protein, mitochondrial, P38647”, which “listed as a hit” value [24] is on record?
A: Its value is “yes”.

Q: How did the “listed as a hit” value [25] turn out when “Aspartate aminotransferase, mitochondrial, P05202” was run?
A: Its value is “yes”.

Q: Which “listed as a hit” value [26] does the source give for MICOS complex subunit Mic27, Q78IK4 here?
A: Its value is “yes”.

Q: And the “listed as a hit” value [27]?
A: Its value is “yes”.

Q: MICOS complex subunit Mic60, Q8CAQ8 was tested. Which “listed as a hit” value [28] did it give?
A: The value was “yes”.

Q: With “Methylmalonyl-CoA mutase, mitochondrial, P16332” as the substance, how does the “listed as a hit” value [29] read?
A: The value was “yes”.

Q: For Mitochondrial Rho GTPase 1, Q8BG51, which “listed as a hit” value [30] is on record?
A: Its value is “yes”.

Q: Which “listed as a hit” value [31] does the source give for “Mitochondrial import inner membrane translocase subunit TIM16, Q9CQV1” here?
A: The value was “yes”.

Q: Which “listed as a hit” value [32] does the source give for “Mitochondrial import inner membrane translocase subunit Tim10, P62073” here?
A: Its value is “yes”.

Q: Which “listed as a hit” value [33] does the source give for “NADH dehydrogenase [ubiquinone] 1 alpha subcomplex subunit 8, Q9DCJ5” here?
A: The value was “yes”.

Q: With “StAR-related lipid transfer protein 7, mitochondrial, Q8R1R3” as the substance, how does the “listed as a hit” value [34] read?
A: The value was “yes”.

Q: “NADH dehydrogenase [ubiquinone] 1 beta subcomplex subunit 11, mitochondrial, O09111” was tested. Which “listed as a hit” value [35] did it give?
A: The value was “yes”.

Q: For “NADH dehydrogenase [ubiquinone] iron-sulfur protein 6, mitochondrial, P52503”, which “listed as a hit” value [36] is on record?
A: The value was “yes”.

Q: With Cytochrome c oxidase subunit 6C, Q9CPQ1 as the substance, how does the “listed as a hit” value [12] read?
A: Its value is “yes”.

Q: For “ATP synthase F(0) complex subunit g, mitochondrial, Q9CPQ8”, which “listed as a hit” value [37] is on record?
A: The value was “yes”.
